Test results taken from PubChem BioAssay AID504550 (Sanford-Burnham Center for Chemical Genomics, 2011).
The other results are listed elsewhere or left out. The source made the active and inactive calls.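 The calls were made as follows: active = mean activation at 20 µM of at least 40%; inactive = the rest.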

Target: Neurotensin receptor type 1 (Homo sapiens) (UniProt P30989)
Assay: NTR1 agonists, single-dose retest, confirmation, imaging, U2OS cells, beta-arrestin-GFP, single concentration (AID 504550);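 also: 0% = DMSO without peptide and 100% = 100 nM NTR1 peptide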
Conditions: NTR1-U2OS beta-arrestin-GFP translocation imaging; at 20 µM; stronger effect = higher value

Sequence of Neurotensin receptor type 1 (Homo sapiens) (P30989 whole entry, looked up): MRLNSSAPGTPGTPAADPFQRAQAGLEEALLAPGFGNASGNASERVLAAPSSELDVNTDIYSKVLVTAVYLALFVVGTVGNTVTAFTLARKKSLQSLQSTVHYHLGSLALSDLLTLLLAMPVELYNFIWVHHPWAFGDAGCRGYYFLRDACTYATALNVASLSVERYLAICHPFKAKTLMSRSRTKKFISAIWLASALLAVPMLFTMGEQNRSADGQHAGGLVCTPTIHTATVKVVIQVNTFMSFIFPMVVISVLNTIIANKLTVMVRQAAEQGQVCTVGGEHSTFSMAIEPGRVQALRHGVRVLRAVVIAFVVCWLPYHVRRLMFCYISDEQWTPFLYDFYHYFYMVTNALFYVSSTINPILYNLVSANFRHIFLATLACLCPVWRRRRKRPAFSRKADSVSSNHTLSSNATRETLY

| Structure (SMILES) | activation |
| --- | --- |
| O=C1NC(=O)N(CCc2ccc(F)cc2)C(=O)/C1=C/C=C/c1ccccc1 | 43.1% (active) |
| Cc1cccc(N2C(=O)NC(=O)/C(=C\c3cnn(-c4ccccc4)c3)C2=O)c1 | 47.1% (active) |
